According to the supplement of paper PMC10498489:
Hit rate of the full screen: of about 2,300 compounds, about 330 (14%) showed activity. A selection follows. Values without a mark were called inactive.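 Rule for the calls: active = median modified Z-score above 1.96; inactive = 1.96 or below.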

System: HepG2 Srxn1-GFP reporter cells (+30 nM CDDO-Me)
Assay: Srxn1-GFP intensity median modified Z-score relative to plate median; higher = stronger NRF2 / oxidative stress reporter activation, active = hit call of the paper
Settings: 10 µM; exposure time: 24h
Summary of the method: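 HepG2 Srxn1-GFP BAC reporter cells (20,000 per well, 96-well plates) were co-exposed to an NRF2 activator at 30 nM and compound at 10 μM (≤0.1% DMSO) for 24 h in three replicate plates. After formaldehyde fixation and Hoechst staining, confocal images were analysed per cell for cytoplasmic GFP, excluding images with under 100 cells. The value is the median over replicates of the per-plate modified Z-score of GFP intensity. Scaling used 1.4826 × median absolute deviation.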

SMILES	Srxn1-GFP intensity median modified Z-score
CN(C)c1ccc(C(=C2C=CC(=[N+](C)C)C=C2)c2ccc(N(C)C)cc2)cc1 [euspeclibcmpd139]	8.6 (active)
CCc1nn(CCCN2CCN(c3cccc(Cl)c3)CC2)c(=O)n1CCOc1ccccc1 [euspeclibcmpd461]	8.98 (active)
O=C(/C=C/c1ccccc1)c1ccc(O[C@@H]2O[C@H](CO)[C@@H](O)[C@H](O)[C@H]2O)cc1O [euspeclibcmpd1690]	-0.0185
CC(C)C1CC[C@@H](C)CC1=O (stereo partly drawn) [euspeclibcmpd1630]	-0.168
Cn1nnnc1SC=C1CSC2C(NC(=O)C(OC=O)c3ccccc3)C(=O)N2C1C(=O)O (stereo not drawn) [euspeclibcmpd2340]	0.482
O=C(O)CN(CCN(CC(=O)O)CC(=O)O)CCN(CC(=O)O)CC(=O)O [euspeclibcmpd916]	-0.735
CCCC(NC(C)C(=O)N1C(C(=O)O)C[C@@H]2CCCC[C@@H]21)C(=O)OCC (stereo not given in full) [euspeclibcmpd721]	-0.404
NC(=O)COC(=O)c1ccccc1Nc1cccc(C(F)(F)F)c1	1.26
CC(=O)OCC(=O)[C@@]12OC(C)(C)O[C@@H]1CC1C3CC(F)=C4CC(=O)C=C[C@]4(C)[C@@]3(F)[C@@H](O)C[C@@]12C (stereo not given in full) [euspeclibcmpd130]	-0.571
CCOC(=O)C(CCc1ccccc1)NC(C)C(=O)N1C(C(=O)O)C[C@@H]2CCC[C@@H]21 (stereo not given in full) [euspeclibcmpd722]	-0.468
O=C(O)C1CSCN1C(O)c1ccc(O)[nH]1 (stereo not given) [euspeclibcmpd1087]	-0.1
N=c1[nH]c(=NC2CC2)c2ncn(C3C=C[C@@H](CO)C3)c2[nH]1 (stereo partly drawn) [euspeclibcmpd479]	-0.254
CC(C)C=CC=CCC(=O)N[C@@H](CC(N)=O)C(=O)N[C@@H]1C(=O)N[C@H](c2ccc(O)cc2)C(=O)N[C@H](CCCN)C(=O)N[C@H]([C@H](C)O)C(=O)N[C@@H](c2ccc(O)cc2)C(=O)N[C@H](c2ccc(O)cc2)C(=O)N[C@@H]([C@H](C)O)C(=O)N[C@@H](Cc2ccccc2)C(=O)N[C@H](CCCN)C(=O)N[C@@H](c2ccc(O[C@@H]3O[C@H](CO)[C@H](O)[C@@H](O)[C@@H]3O[C@@H]3O[C@H](CO)[C@@H](O)[C@H](O)[C@H]3O)cc2)C(=O)NC(C(C)O)C(=O)N[C@@H](c2ccc(O)cc2)C(=O)NCC(=O)N[C@@H](CC(C)C)C(=O)N[C@H](C)C(=O)N[C@@H](c2ccc(O)c(Cl)c2)C(=O)O[C@@H]1C(N)=O (stereo partly drawn) [euspeclibcmpd1079]	0.139
C[C@]12CCC3c4ccc(O)cc4CCC3C1CCC2=O (stereo partly drawn) [euspeclibcmpd118]	-0.384
COC(=O)c1c(C)cc(OC(=O)c2c(C)cc(O)c(C=O)c2O)c(C)c1O [euspeclibcmpd1556]	12.5 (active)
CCCCCCc1ccc(O)cc1O [euspeclibcmpd2121]	3.73 (active)
COC(=O)C1=C(C)N=C(C)C(C(=O)OC)C1c1ccccc1[N+](=O)[O-] (stereo not drawn) [euspeclibcmpd208]	-0.363
NCc1ccccc1CC(=O)NC1C(=O)N2C(C(=O)O)=C(CSc3nnnn3CC(=O)O)CSC12 (stereo not given) [euspeclibcmpd506]	-0.382

SMILES	Srxn1-GFP intensity median modified Z-score
Oc1ccc2ccccc2c1 [euspeclibcmpd1176]	1.48
COc1c(O)cccc1O [euspeclibcmpd1665]	3.35 (active)
N=c1[nH]c(N2CCCCC2)cc(N)[n+]1[O-] [euspeclibcmpd792]	-0.234
Oc1ccc2c(c1)OC[C@]1(O)C=c3cc(O)c(O)cc3=C21 [euspeclibcmpd1461]	-0.856
COc1cnc(=NS(=O)(=O)c2ccc(N)cc2)[nH]c1 [euspeclibcmpd408]	-0.161
COc1cc(C(=O)N2CCOCC2)cc(OC)c1OC [euspeclibcmpd666]	0.129
Oc1cc2c(cc1O)=C1c3ccc(O)c(O)c3OCC1(O)C=2 (stereo not drawn) [euspeclibcmpd1969]	-0.521
CCCCCc1c2c(cc(O)c1C(=O)O)OC(=O)c1c(cc(OC)cc1C(=O)CCCC)O2 [euspeclibcmpd1731]	4.46 (active)
O=C(N[C@@H](CO)[C@H](O)c1ccc([N+](=O)[O-])cc1)C(Cl)Cl [euspeclibcmpd53]	-0.347
CCn1cc(C(=O)O)c(=O)c2cc(F)c(N3CCN(C(=O)CCSC)CC3)cc21	0.401
CS(C)(=O)=O [euspeclibcmpd1496]	20.2 (active)
COC(=O)C1=C(C)N=C(C)C(C(=O)OCCN(C)Cc2ccccc2)C1c1cccc([N+](=O)[O-])c1 (stereo not drawn) [euspeclibcmpd393]	-0.375
NC(=O)c1cc[n+](C=C2CSC3C(NC(=O)Cc4cccs4)C(=O)N3C2C(=O)O)cc1 (stereo not given) [euspeclibcmpd1236]	-0.488
Clc1cccc(Cn2cc(-c3cnn(Cc4cccc(Cl)c4)c3)cn2)c1	1.3
CC1CN(C)CCN1C(=O)c1ccc(CCNS(C)(=O)=O)s1 (stereo not given)	1.16
CCCc1nc2c(C)cc(-c3nc4ccccc4n3C)cc2n1Cc1ccc(-c2ccccc2C(=O)O)cc1 [euspeclibcmpd729]	3.15 (active)
CN(C/C=C/c1ccccc1)Cc1cccc2ccccc12 [euspeclibcmpd791]	0.553
